What was measured:
Test in all cases: log2 ratio of Biotin-Ahx-Ub-VS probe labelling (fragment/DMSO); higher = less target engagement (more negative = stronger competition), active = hit call of the paper (q ≤ 0.05, log2 ratio ≤ -1)
Settings in all cases: compound concentration: 200 uM; treatment time: 3 h
[1] = target: T1, USP42 (UniProt Q9H9J4)
T1 sequence (whole entry): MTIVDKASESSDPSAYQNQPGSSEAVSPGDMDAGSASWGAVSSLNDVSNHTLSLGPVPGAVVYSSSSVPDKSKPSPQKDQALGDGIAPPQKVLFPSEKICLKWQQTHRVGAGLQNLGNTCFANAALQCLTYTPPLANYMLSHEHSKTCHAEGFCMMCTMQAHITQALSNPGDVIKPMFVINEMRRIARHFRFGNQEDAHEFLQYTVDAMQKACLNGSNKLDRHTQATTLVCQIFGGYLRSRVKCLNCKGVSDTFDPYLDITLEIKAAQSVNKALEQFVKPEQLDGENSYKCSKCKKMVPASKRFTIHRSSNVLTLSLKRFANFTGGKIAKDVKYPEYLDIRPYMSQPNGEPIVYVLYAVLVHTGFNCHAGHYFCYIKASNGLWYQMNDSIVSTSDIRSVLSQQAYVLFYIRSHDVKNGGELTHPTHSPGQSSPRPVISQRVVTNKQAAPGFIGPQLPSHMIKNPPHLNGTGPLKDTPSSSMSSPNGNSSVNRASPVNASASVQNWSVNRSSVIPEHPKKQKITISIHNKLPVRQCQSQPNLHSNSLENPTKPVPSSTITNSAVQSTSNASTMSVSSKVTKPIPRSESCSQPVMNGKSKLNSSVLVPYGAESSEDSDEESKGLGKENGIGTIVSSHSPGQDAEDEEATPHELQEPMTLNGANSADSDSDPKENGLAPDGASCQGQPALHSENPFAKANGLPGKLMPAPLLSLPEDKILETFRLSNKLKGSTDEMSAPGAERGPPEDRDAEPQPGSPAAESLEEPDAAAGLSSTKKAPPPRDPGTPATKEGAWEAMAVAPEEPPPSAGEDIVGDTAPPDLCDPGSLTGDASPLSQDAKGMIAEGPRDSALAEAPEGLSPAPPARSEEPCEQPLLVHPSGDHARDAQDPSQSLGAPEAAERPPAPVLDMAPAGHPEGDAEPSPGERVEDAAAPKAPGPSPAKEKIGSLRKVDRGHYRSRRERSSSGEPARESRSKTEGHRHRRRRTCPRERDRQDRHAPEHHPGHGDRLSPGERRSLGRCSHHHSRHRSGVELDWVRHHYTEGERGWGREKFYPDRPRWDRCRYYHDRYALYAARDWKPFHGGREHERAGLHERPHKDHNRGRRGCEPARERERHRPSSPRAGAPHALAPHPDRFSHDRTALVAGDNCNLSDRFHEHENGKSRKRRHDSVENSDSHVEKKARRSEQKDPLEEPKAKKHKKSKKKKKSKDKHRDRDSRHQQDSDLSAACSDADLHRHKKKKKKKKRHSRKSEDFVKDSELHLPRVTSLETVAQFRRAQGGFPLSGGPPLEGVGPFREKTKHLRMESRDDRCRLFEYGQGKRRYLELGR
Method in brief: (§1)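 Fragment (200 µM) or vehicle was incubated for 3 h with triplicate HEK293T lysate samples of 495 µg, which were then treated with Biotin-Ahx-Ub-VS at 0.5 µM final for 1 h. Labelled DUBs were enriched on NeutrAvidin, digested with LysC and trypsin, and analysed by diaPASEF LC-MS/MS. Values are average log2 fragment/vehicle ratios from an unpaired t-test on global-median-normalised Spectronaut label-free quantities, using proteins with ≥2 unique peptides.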

[2] = target: USP46 (UniProt P62068)
Method in brief: as §1

[3] = target: T2, USP47 (UniProt Q96K76)
T2 sequence (whole entry): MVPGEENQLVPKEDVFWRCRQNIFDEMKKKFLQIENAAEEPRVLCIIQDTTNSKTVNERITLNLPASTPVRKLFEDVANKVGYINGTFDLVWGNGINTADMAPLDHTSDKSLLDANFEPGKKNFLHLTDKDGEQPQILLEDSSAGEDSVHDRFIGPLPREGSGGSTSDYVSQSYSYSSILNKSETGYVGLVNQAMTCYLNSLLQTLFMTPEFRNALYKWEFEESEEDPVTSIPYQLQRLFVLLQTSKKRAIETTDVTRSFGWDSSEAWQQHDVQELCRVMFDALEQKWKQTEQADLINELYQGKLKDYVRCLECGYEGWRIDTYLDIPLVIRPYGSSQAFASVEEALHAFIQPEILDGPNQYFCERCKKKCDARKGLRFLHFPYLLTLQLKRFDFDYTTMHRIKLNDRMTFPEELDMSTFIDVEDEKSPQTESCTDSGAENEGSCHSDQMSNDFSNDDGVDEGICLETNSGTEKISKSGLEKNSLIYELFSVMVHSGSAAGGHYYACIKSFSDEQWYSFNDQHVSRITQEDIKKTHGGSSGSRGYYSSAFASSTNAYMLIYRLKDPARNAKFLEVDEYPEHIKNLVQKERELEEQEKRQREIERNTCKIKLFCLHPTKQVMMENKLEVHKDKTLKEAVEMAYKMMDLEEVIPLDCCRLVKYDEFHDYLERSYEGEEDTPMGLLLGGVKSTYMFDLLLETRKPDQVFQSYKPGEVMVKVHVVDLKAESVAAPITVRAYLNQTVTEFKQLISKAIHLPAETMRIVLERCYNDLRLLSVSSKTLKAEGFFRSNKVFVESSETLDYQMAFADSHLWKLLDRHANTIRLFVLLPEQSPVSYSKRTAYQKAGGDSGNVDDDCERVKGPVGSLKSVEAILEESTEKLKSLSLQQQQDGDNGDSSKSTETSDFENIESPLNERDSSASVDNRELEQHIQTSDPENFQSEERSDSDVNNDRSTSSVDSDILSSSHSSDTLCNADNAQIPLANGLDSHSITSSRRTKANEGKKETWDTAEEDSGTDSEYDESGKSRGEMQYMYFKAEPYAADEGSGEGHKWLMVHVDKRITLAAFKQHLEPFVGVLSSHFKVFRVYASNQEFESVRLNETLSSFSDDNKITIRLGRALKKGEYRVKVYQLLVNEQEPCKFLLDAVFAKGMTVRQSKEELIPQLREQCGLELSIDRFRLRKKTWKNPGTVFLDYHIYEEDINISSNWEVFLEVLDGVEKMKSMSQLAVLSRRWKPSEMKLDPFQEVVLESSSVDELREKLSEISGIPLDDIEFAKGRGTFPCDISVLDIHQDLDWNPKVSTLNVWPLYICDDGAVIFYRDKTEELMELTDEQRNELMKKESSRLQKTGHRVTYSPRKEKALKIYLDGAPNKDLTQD
Method in brief: as §1

[4] = target: T3, USP48 (UniProt Q86UV5)
T3 sequence (whole entry): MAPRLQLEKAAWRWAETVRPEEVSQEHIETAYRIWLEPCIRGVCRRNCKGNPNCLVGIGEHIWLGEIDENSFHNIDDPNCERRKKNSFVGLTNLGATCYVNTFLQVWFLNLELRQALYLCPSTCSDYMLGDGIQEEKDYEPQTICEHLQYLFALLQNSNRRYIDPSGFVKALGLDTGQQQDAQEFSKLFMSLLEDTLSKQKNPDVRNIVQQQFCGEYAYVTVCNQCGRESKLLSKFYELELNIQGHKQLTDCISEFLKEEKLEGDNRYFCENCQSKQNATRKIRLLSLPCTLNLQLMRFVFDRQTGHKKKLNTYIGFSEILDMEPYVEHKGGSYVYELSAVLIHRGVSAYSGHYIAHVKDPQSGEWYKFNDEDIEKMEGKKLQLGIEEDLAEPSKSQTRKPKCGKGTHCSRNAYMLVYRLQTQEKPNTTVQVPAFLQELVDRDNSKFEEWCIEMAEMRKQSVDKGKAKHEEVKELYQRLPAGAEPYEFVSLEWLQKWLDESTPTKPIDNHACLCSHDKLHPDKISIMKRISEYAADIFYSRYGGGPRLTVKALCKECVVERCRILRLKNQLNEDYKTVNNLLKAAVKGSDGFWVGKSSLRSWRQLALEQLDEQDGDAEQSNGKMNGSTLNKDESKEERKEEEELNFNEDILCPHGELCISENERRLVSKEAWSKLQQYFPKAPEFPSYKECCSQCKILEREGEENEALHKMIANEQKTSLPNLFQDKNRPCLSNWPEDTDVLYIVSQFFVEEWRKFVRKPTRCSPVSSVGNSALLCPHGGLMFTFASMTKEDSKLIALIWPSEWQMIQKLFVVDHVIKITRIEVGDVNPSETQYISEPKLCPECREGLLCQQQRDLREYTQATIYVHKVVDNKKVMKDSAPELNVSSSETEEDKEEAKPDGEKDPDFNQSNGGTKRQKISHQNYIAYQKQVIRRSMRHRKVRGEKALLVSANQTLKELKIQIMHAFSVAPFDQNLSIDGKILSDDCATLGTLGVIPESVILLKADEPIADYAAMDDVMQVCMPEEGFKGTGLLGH
Method in brief: as §1

[5] = target: T4, USP5 (UniProt P45974)
T4 sequence (whole entry): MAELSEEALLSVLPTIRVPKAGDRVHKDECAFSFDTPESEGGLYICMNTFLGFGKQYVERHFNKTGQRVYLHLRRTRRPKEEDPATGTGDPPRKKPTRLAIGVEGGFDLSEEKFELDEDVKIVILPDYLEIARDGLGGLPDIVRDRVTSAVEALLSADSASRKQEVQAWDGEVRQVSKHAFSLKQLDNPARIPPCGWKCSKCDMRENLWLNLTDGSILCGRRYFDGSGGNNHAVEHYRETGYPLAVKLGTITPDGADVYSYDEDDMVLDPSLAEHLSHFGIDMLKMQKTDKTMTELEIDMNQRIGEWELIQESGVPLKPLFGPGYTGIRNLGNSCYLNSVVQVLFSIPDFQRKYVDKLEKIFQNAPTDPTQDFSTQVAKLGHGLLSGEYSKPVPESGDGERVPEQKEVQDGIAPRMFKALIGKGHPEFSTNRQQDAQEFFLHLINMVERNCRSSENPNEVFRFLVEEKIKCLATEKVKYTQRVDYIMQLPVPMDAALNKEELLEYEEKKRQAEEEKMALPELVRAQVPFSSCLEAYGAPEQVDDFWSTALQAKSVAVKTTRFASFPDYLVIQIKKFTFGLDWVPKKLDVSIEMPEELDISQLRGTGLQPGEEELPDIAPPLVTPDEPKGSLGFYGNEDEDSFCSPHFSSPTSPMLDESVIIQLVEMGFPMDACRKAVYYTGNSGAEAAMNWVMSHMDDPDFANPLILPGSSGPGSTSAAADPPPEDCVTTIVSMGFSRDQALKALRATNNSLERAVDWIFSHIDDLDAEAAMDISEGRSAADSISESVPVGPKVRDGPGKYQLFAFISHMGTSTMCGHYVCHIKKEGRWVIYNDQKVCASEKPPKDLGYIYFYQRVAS
Method in brief: as §1

[6] = target: USP54 (UniProt Q70EL1)
Method in brief: as §1

[7] = target: USP7 (UniProt Q93009)
Method in brief: as §1

[8] = target: T5, USP8 (UniProt P40818)
T5 sequence (whole entry): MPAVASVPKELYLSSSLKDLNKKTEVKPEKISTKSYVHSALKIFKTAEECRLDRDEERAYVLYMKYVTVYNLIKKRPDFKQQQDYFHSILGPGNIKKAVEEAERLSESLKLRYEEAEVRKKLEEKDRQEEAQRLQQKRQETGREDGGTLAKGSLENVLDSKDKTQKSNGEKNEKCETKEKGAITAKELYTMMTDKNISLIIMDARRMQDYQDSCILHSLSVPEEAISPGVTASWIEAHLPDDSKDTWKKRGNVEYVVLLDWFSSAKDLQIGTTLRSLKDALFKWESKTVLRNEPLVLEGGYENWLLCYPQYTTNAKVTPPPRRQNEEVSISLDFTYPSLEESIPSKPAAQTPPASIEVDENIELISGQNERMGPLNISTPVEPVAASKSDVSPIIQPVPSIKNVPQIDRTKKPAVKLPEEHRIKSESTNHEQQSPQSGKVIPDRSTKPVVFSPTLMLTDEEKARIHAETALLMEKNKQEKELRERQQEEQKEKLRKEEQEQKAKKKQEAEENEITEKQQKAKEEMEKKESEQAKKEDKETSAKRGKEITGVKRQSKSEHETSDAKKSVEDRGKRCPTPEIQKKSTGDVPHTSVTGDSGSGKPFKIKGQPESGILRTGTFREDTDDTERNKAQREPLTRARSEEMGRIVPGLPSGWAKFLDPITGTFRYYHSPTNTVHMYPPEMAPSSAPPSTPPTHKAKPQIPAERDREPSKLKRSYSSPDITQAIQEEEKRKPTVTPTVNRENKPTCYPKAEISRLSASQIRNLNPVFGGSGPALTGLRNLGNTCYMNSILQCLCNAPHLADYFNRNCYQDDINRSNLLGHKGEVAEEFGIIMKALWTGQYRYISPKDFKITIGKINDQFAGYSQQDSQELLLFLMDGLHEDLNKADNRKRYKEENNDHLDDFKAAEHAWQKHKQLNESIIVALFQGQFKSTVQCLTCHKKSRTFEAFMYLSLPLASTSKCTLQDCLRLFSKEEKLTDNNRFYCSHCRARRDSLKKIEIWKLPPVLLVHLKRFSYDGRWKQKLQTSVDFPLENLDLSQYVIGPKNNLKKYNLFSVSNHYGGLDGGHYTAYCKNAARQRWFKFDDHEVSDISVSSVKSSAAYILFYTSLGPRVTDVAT
Method in brief: as §1

Measured: log2 ratio of Biotin-Ahx-Ub-VS probe labelling

Chain of USP46 (P62068 whole entry): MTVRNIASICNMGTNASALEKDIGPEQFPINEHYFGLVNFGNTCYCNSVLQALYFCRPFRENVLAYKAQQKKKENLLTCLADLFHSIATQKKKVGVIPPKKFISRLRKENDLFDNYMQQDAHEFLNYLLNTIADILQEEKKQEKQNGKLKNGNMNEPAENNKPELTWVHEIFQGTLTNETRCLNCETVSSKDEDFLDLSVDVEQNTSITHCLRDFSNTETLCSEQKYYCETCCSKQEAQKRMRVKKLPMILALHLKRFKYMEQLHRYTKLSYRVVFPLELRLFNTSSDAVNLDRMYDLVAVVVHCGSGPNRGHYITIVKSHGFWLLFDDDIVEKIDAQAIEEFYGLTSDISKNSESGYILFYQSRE
Chain of USP7 (Q93009 whole entry, looked up): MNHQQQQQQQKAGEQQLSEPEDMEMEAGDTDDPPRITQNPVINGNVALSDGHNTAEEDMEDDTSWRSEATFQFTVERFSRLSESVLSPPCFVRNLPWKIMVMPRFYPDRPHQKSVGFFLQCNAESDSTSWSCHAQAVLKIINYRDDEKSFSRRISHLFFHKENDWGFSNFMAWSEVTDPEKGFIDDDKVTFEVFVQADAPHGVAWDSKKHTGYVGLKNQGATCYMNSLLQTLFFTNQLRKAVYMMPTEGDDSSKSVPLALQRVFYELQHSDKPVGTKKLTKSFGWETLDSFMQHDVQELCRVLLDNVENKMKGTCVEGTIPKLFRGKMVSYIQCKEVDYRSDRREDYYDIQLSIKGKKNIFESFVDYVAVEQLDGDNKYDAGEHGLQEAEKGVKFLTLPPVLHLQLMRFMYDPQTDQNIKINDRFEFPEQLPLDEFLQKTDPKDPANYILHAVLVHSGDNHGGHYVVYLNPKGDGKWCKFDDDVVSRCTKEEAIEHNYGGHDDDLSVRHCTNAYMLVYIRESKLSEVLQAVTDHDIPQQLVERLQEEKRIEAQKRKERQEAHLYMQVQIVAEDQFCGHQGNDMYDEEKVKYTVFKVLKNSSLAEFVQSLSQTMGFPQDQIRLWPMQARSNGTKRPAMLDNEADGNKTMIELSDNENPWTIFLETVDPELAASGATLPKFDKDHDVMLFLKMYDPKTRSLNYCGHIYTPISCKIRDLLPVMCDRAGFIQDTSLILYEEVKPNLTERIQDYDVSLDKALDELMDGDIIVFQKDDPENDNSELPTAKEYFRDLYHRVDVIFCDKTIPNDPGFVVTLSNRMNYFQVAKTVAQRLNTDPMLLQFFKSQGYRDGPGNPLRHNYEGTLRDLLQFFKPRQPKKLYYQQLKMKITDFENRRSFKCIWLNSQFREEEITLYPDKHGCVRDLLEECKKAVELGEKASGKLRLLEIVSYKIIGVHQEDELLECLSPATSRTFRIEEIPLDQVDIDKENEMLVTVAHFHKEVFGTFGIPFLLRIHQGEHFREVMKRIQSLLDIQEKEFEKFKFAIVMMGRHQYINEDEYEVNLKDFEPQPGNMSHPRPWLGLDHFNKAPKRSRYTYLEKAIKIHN
Chain of USP54 (Q70EL1 whole entry): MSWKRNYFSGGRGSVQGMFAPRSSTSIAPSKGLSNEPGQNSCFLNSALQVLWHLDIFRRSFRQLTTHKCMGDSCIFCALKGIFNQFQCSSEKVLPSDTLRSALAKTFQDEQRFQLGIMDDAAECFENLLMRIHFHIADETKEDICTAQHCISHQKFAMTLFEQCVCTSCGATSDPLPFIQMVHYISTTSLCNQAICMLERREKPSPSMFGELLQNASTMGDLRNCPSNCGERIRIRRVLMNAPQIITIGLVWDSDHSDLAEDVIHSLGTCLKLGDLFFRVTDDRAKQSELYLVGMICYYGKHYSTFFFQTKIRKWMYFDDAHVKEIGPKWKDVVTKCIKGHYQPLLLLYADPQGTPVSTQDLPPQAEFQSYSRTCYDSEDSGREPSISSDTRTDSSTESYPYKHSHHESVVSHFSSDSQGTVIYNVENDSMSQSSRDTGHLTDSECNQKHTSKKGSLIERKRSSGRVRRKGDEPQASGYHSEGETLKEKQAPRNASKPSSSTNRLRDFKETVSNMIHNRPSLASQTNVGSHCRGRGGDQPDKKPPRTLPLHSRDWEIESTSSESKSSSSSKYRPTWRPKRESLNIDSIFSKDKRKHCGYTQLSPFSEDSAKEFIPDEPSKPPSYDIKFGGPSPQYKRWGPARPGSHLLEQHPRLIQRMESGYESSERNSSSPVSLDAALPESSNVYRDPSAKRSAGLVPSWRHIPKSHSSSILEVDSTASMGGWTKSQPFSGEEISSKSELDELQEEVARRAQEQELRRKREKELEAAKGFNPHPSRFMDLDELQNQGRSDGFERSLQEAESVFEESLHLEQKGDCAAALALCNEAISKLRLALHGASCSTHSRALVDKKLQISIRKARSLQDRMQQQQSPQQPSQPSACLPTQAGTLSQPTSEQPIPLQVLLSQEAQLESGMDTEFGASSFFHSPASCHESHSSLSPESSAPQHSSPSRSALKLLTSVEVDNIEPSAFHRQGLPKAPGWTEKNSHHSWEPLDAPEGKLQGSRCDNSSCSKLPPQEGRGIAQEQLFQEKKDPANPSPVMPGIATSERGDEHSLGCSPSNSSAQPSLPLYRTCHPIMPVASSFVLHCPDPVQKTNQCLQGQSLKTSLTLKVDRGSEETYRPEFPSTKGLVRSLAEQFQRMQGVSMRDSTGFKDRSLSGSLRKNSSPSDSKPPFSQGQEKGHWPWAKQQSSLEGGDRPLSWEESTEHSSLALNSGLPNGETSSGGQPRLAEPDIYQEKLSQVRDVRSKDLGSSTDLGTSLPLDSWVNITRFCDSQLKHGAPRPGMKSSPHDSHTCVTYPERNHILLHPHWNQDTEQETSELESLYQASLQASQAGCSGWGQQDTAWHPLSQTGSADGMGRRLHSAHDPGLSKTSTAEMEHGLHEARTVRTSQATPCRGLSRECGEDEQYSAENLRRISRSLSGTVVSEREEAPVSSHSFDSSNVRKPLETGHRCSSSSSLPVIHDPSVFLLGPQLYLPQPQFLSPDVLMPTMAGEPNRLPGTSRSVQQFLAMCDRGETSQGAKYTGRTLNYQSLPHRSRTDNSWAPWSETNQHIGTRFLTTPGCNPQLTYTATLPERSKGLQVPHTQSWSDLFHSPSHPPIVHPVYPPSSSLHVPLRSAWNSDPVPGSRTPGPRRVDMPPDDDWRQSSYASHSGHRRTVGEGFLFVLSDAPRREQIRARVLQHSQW

Cc1ccc(-c2nnc(C)[nH]2)c(NC(=O)CCl)c1
inactive: [1] 0.00752 | [2] 0.277 | [3] -0.177 | [4] -0.239 | [5] 0.0867 | [6] -0.227 | [7] -0.138 | [8] 0.112

Reference: the supplement of paper PMC11732987, “Enantioselective OTUD7B fragment discovery through chemoproteomics screening and high-throughput optimisation” (Communications Chemistry, 2025)
